# PubChem BioAssay AID1159580 (chemical genetic matrix, 2015)
# Among all 5,500 compounds or so, about 2,000 (36%) were called active. About 18% were inconclusive and are not listed. This is one part of the list. Values without a mark were called inactive. Cut-off read from the data, not from the text of the source: active = normalized growth mostly below about 0.91 (no sharp cut-off); inconclusive = no clear call, values can overlap the other calls; inactive = mostly above about 0.92.
# Experiment: chemical genetic growth profiling, strain panel (AID 1159580);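 note: tested at 20 µM; growth read once vehicle control cultures reached saturation at 30 °C; 1 = growth at the plate median or of vehicle wells; lower values mean less growth of the strain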
# Conditions: growth OD
smiles,measurement,setting,value
COC(=O)Nc1nc2ccc(C(=O)c3ccccc3)cc2[nH]1,normalized growth,"S. cerevisiae deletion strains, locus YJR075W, strain HOC1, active compounds read low",0.924
same,normalized growth,"S. cerevisiae deletion strains, locus YKL009W, strain mrt4, active compounds read low",1.05
same,normalized growth,"S. cerevisiae deletion strains, locus YKL085W, strain MDH1 (second series), active compounds read low",1.05
same,normalized growth,"S. cerevisiae deletion strains, locus YKL085W, strain MDH1, active compounds read low",1.05
same,normalized growth,"S. cerevisiae deletion strains, locus YKL160W, strain elf1, active compounds read low",0.894 (active)
same,normalized growth,"S. cerevisiae deletion strains, locus YKL190W, strain CNB1, active compounds read low",1.01
same,normalized growth,"S. cerevisiae deletion strains, locus YKR001C, strain vps1, active compounds read low",0.956
same,normalized growth,"S. cerevisiae deletion strains, locus YKR026C, strain gcn3, active compounds read low",0.956
same,normalized growth,"S. cerevisiae deletion strains, locus YKR091W, strain srl3, active compounds read low",1
same,normalized growth,"S. cerevisiae deletion strains, locus YLL001W, strain dnm1, active compounds read low",0.933
same,normalized growth,"S. cerevisiae deletion strains, locus YLL026W, active compounds read low",0.973
same,normalized growth,"S. cerevisiae deletion strains, locus YLL041C, strain sdh2, active compounds read low",0.984
same,normalized growth,"S. cerevisiae deletion strains, locus YLR027C, strain aat2, active compounds read low",0.94
same,normalized growth,"S. cerevisiae deletion strains, locus YLR039C, strain RIC1, active compounds read low",0.938
same,normalized growth,"S. cerevisiae deletion strains, locus YLR058C, strain SHM2, active compounds read low",1.02
same,normalized growth,"S. cerevisiae deletion strains, locus YLR102C, strain apc9, active compounds read low",1
same,normalized growth,"S. cerevisiae deletion strains, locus YLR113W, strain HOG1, active compounds read low",0.946
same,normalized growth,"S. cerevisiae deletion strains, locus YLR221C, strain rsa3, active compounds read low",0.939
same,normalized growth,"S. cerevisiae deletion strains, locus YLR258W, strain gsy2, active compounds read low",0.949
same,normalized growth,"S. cerevisiae deletion strains, locus YLR262C, strain YPT6 (second series), active compounds read low",0.782 (active)
same,normalized growth,"S. cerevisiae deletion strains, locus YLR262C, strain YPT6, active compounds read low",0.98
same,normalized growth,"S. cerevisiae deletion strains, locus YLR268W, strain sec22, active compounds read low",0.98
same,normalized growth,"S. cerevisiae deletion strains, locus YLR320W, strain mms22, active compounds read low",0.849 (active)
same,normalized growth,"S. cerevisiae deletion strains, locus YLR330W, strain CHS5, active compounds read low",1
same,normalized growth,"S. cerevisiae deletion strains, locus YLR342W, strain FKS1 (second series), active compounds read low",0.852
same,normalized growth,"S. cerevisiae deletion strains, locus YLR342W, strain FKS1, active compounds read low",0.908 (active)
same,normalized growth,"S. cerevisiae deletion strains, locus YLR357W, strain rsc2, active compounds read low",0.925
same,normalized growth,"S. cerevisiae deletion strains, locus YLR370C, strain arc18, active compounds read low",0.946
same,normalized growth,"S. cerevisiae deletion strains, locus YLR371W, strain rom2, active compounds read low",1.01
same,normalized growth,"S. cerevisiae deletion strains, locus YLR384C, strain iki3, active compounds read low",1
same,normalized growth,"S. cerevisiae deletion strains, locus YLR418C, strain cdc73, active compounds read low",0.932
same,normalized growth,"S. cerevisiae deletion strains, locus YML016C, strain PPZ1, active compounds read low",1.01
same,normalized growth,"S. cerevisiae deletion strains, locus YML032C, strain rad52, active compounds read low",0.957
same,normalized growth,"S. cerevisiae deletion strains, locus YML120C, strain ndi1, active compounds read low",0.96
same,normalized growth,"S. cerevisiae deletion strains, locus YML124C, strain tub3, active compounds read low",0.207 (active)
same,normalized growth,"S. cerevisiae deletion strains, locus YMR058W, strain fet3, active compounds read low",0.968
same,normalized growth,"S. cerevisiae deletion strains, locus YMR078C, strain ctf18, active compounds read low",0.986
same,normalized growth,"S. cerevisiae deletion strains, locus YMR125W, strain sto1, active compounds read low",1.03
same,normalized growth,"S. cerevisiae deletion strains, locus YMR129W, active compounds read low",0.987
same,normalized growth,"S. cerevisiae deletion strains, locus YMR205C, strain PFK2, active compounds read low",0.806 (active)
same,normalized growth,"S. cerevisiae deletion strains, locus YMR223W, strain ubp8, active compounds read low",0.965
same,normalized growth,"S. cerevisiae deletion strains, locus YMR231W, strain pep5, active compounds read low",0.955
same,normalized growth,"S. cerevisiae deletion strains, locus YMR263W, strain SAP30, active compounds read low",0.999
same,normalized growth,"S. cerevisiae deletion strains, locus YMR307W, strain GAS1, active compounds read low",0.463 (active)
same,normalized growth,"S. cerevisiae deletion strains, locus YNL067W, strain RPL9B, active compounds read low",0.978
same,normalized growth,"S. cerevisiae deletion strains, locus YNL071W, strain lat1, active compounds read low",0.925
same,normalized growth,"S. cerevisiae deletion strains, locus YNL128W, strain TEP1, active compounds read low",1.01
same,normalized growth,"S. cerevisiae deletion strains, locus YNL153C, strain GIM3, active compounds read low",0.0819 (active)
same,normalized growth,"S. cerevisiae deletion strains, locus YNL183C, strain NPR1, active compounds read low",0.827 (active)
same,normalized growth,"S. cerevisiae deletion strains, locus YNL209W, strain ssb2, active compounds read low",0.971
same,normalized growth,"S. cerevisiae deletion strains, locus YNL233W, strain BNI4, active compounds read low",0.814 (active)
same,normalized growth,"S. cerevisiae deletion strains, locus YNL248C, strain rpa49, active compounds read low",0.977
same,normalized growth,"S. cerevisiae deletion strains, locus YNL250W, strain rad50, active compounds read low",0.994
same,normalized growth,"S. cerevisiae deletion strains, locus YNL271C, strain bni1, active compounds read low",1.01
same,normalized growth,"S. cerevisiae deletion strains, locus YNL298W, strain CLA4, active compounds read low",1
same,normalized growth,"S. cerevisiae deletion strains, locus YNL307C, strain MCK1, active compounds read low",0.742 (active)
same,normalized growth,"S. cerevisiae deletion strains, locus YNL322C, strain KRE1 (second series), active compounds read low",0.901 (active)
same,normalized growth,"S. cerevisiae deletion strains, locus YNL322C, strain KRE1, active compounds read low",0.997
same,normalized growth,"S. cerevisiae deletion strains, locus YNR049C, strain mso1, active compounds read low",0.981
same,normalized growth,"S. cerevisiae deletion strains, locus YNR052C, strain pop2, active compounds read low",0.91 (active)
same,normalized growth,"S. cerevisiae deletion strains, locus YOL006C, strain TOP1, active compounds read low",0.968
same,normalized growth,"S. cerevisiae deletion strains, locus YOL012C, strain htz1",0.338
same,normalized growth,"S. cerevisiae deletion strains, locus YOL147C, strain pex11, active compounds read low",0.988
same,normalized growth,"S. cerevisiae deletion strains, locus YOR001W, strain rrp6, active compounds read low",0.925
same,normalized growth,"S. cerevisiae deletion strains, locus YOR061W, strain CKA2, active compounds read low",1
same,normalized growth,"S. cerevisiae deletion strains, locus YOR069W, strain VPS5, active compounds read low",0.993
same,normalized growth,"S. cerevisiae deletion strains, locus YOR070C, strain gyp1, active compounds read low",0.949
same,normalized growth,"S. cerevisiae deletion strains, locus YOR080W, strain dia2, active compounds read low",0.979
same,normalized growth,"S. cerevisiae deletion strains, locus YOR083W, strain WHI5, active compounds read low",0.896
same,normalized growth,"S. cerevisiae deletion strains, locus YOR106W, strain vam3, active compounds read low",0.855 (active)
same,normalized growth,"S. cerevisiae deletion strains, locus YOR136W, strain idh2, active compounds read low",1.01
same,normalized growth,"S. cerevisiae deletion strains, locus YOR144C, strain elg1, active compounds read low",1
same,normalized growth,"S. cerevisiae deletion strains, locus YOR184W, strain ser1, active compounds read low",0.717 (active)
same,normalized growth,"S. cerevisiae deletion strains, locus YOR231W, strain MKK1, active compounds read low",0.931
same,normalized growth,"S. cerevisiae deletion strains, locus YOR265W, strain rbl2, active compounds read low",0.98
same,normalized growth,"S. cerevisiae deletion strains, locus YOR270C, strain vph1, active compounds read low",1.07
same,normalized growth,"S. cerevisiae deletion strains, locus YOR290C, strain snf2, active compounds read low",0.959
same,normalized growth,"S. cerevisiae deletion strains, locus YOR316C, strain cot1, active compounds read low",1
same,normalized growth,"S. cerevisiae deletion strains, locus YPL051W, strain arl3, active compounds read low",0.869 (active)
same,normalized growth,"S. cerevisiae deletion strains, locus YPL055C, strain LGE1, active compounds read low",0.865
same,normalized growth,"S. cerevisiae deletion strains, locus YPL078C, strain atp4, active compounds read low",0.931
same,normalized growth,"S. cerevisiae deletion strains, locus YPL106C, strain sse1, active compounds read low",1.12
same,normalized growth,"S. cerevisiae deletion strains, locus YPL240C, strain hsp82, active compounds read low",0.992
same,normalized growth,"S. cerevisiae deletion strains, locus YPL241C, strain CIN2, active compounds read low",0.0733 (active)
same,normalized growth,"S. cerevisiae deletion strains, locus YPL256C, strain CLN2, active compounds read low",0.914
same,normalized growth,"S. cerevisiae deletion strains, locus YPR119W, strain clb2, active compounds read low",0.998
same,normalized growth,"S. cerevisiae deletion strains, locus YPR141C, strain kar3, active compounds read low",1.03
same,normalized growth,"S. cerevisiae deletion strains, locus YPR163C, strain tif3, active compounds read low",0.799 (active)
same,normalized growth,"S. cerevisiae deletion strains, locus YPR167C, strain met16, active compounds read low",1
same,normalized growth,"S. cerevisiae deletion strains, strain wtn01, active compounds read low",0.983
same,normalized growth,"S. cerevisiae strains, strain wild type, active compounds read low",0.99
